Compound activity deposited in PubChem by National Center for Advancing Translational Sciences (NCATS).
TGFb inhibitor: blocks TGF-b signaling; AID 588855; HepG2 CAGA-GFP TGF-b/SMAD3 reporter, GFP fluorescence, 18 h; TGF-beta stimulated, 500 pg/mL final; Potency, µM (highest dose often 46.1 µM), inactives show at the top dose activity, negative = inhibition, actives largely listed as inhibitors; actives 1.2% (n = 410,000); note: % is set by controls: 0 for no effect and ±100 for the full control effect; nearly all actives have a fitted effect of over 65% in size
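GFP signal (ex488/em500-530) from TGF-beta-stimulated HEPG2 CAGA-GFP cells, 500 pg/mL final, 18 h at 37 degrees C in DMEM plus 1% FBS, normalized to unstimulated and DMSO-stimulated controls.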
HT1080-NT tox: kills 2HG-producing HT-1080-NT fibrosarcoma cells; HT-1080-NT fibrosarcoma viability, CellTiter-Glo ATP luminescence, 48 h; AID 686970; Potency, µM (doses to about 46.1 µM), for inactives: top-dose activity, negative = less viability, hits mostly cytotoxic; actives 1.6% (n = 360,000);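 note: NT is the 2HG producing partner of a matched IDH1 knockdown line; 0% = DMSO-treated cells and -100% = media-only wells without cells; nearly all actives have a fitted effect of over 55% in size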
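Viability by CellTiter-Glo luminescence after 48 h compound exposure at 37C of HT-1080-NT cells (750/well, RPMI, 5% FBS). % activity scaled between DMSO wells and medium-only wells, then curve-fitted and categorized by curve class.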
HT1080 IDH1KD tx: kills HT-1080 cells with IDH1 knockdown | HT-1080 IDH1 knockdown viability, ATP luminescence, 48 h | actives 2% (n = 360,000) | Potency, µM (series often up to 46.1 µM), inactives show at the highest dose activity, negative = toxicity, usual class: cytotoxic;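 note: 0% = DMSO wells and -100% = cell-free medium wells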
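After a 2 h attachment period, IDH1KD HT-1080 cells took pin-transferred compound for 48 h at 37 °C; ATP-based luminescence after 10 min room-temperature reagent incubation reported viability.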
DT40 TDP1 CPT: growth inhibition of DT40 Tdp1-/-;hTDP1 cells with camptothecin (screen for TDP1 inhibitors) | chicken DT40 Tdp1-/-;hTDP1 cells + 20 nM CPT, ATP luminescence, 48 h | actives 12% (n = 420,000) | Potency, µM (doses to about 46.2 µM), inactives show at the top dose activity change, negative = growth inhibition, actives largely listed as inhibitors | AID 686979; note: % is set by controls: 0 for no effect and ±100 for the full control effect; nearly all actives have a fitted effect of over 55% in size
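Chicken DT40 Tdp1-/- cells complemented with human TDP1, 400 cells/well, exposed to compounds plus 20 nM camptothecin for at least 48 h at 37 C; viability read as ATP content by CellTiter-Glo luminescence.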
DT40 TDP1 no CPT: qHTS for Inhibitors of human tyrosyl-DNA phosphodiesterase 1 (TDP1): qHTS in cells in absence of CPT | DT40 Tdp1-/- hTDP1 cells, no CPT, ATP luminescence, 48 h | Potency, µM (series often up to 46.2 µM), without a hit: top-dose activity change, negative = growth inhibition, actives largely listed as inhibitors | actives 15% (n = 420,000); note: % is set by controls: 0 for no effect and ±100 for the full control effect; nearly all actives have a fitted effect of over 55% in size
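Cells were dispensed at 400 per well, compounds added by pin tool, plates incubated ≥48 hr at 37 °C, then CellTiter-Glo added for 30 min at room temperature before luminescence reading. Line: DT40 Tdp1-/- complemented with hTDP1; camptothecin omitted.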
HepG2 tox: kills HepG2 cells in TGF-b inhibitor counter-screen | HepG2 CAGA-GFP viability, ATP luminescence, 18 h | Potency, µM (titrated, usually from 46.1 µM), for inactives: top-dose activity change, negative = cytotoxicity, actives largely listed as cytotoxic | actives 0.76% (n = 410,000)
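CellTiter-Glo luminescence gave cytotoxicity after 18 hours at 37 degrees C. The cells were HepG2 CAGA-GFP in 1% FBS DMEM, stimulated with 500 pg/mL TGF-beta after compound addition. %Activity was normalised to no-cell wells (complete cell-killing) and DMSO (no toxicity), and curves were fitted and classified.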
* hit, by the source's call; ? = inconclusive; . = no result shown; [ ] = dose if it differs, or a comment. An excerpt weighted towards active compounds, which were near 17% of everything screened. Calls come from the whole dose curve; as a rule, active = well fitted curve in the direction sought with a large enough effect; inconclusive = small, poorly fitted or top-dose-only effect, or another doubt; inactive = no such curve, though single readings can be large; an effect the other way counts as inactive or inconclusive. Potency is the fitted concentration of half-maximal effect.

SMILES | TGFb inhibitor | HT1080-NT tox | HT1080 IDH1KD tx | DT40 TDP1 CPT | DT40 TDP1 no CPT | HepG2 tox
N#Cc1cccnc1N1CCN(C(c2ccnc3ccccc23)c2nnnn2-c2ccc3c(c2)OCCO3)CC1 (stereo not drawn) | . | -15% | -20% | ? | ? | .
COc1ccccc1N=Nc1nc(-c2ccccc2)c(-c2ccccc2)[nH]1 | ? | -17% | ? | 18µM* | 16µM* | -43%
O=C(Nc1ncccn1)c1ccc(Cl)c([N+](=O)[O-])c1 | ? | -4% | -19% | 15% | 8% | -23%
CCCCN(C)CCCNC(=O)Cn1ncc2c3ccccc3n(Cc3ccccc3)c2c1=O | 1% | . | . | ? | ? | -20%
CC(=O)Oc1ccc([C@@H]2COc3c(ccc4c3C=CC(C)(C)O4)C2)c(OC(C)=O)c1 | ? | 10% | 10% | ? | ? | -53%
Cc1ccc(-c2cc(C(=O)Nc3cccnc3)c3ccccc3n2)s1 | ? | -1% | 9% | ? | ? | 0%
Oc1ccccc1N=Nc1nc(-c2ccccc2)c(-c2ccccc2)[nH]1 | ? | ? | ? | 2.6µM* | 2.9µM* | -63%
COc1cccc(NC(=O)Cn2c(=O)n(Cc3ccc(C(=O)NCc4ccc5c(c4)OCO5)cc3)c(=O)c3ccccc32)c1 | ? | . | . | -8% | -17% | -12%
CN(C)S(=O)(=O)Oc1cccc(C(=O)Nc2ccc(Cl)cc2)c1 | ? | 2% | ? | 8.2µM* | 12µM* | -16%
COc1ccccc1Nc1ccc(C(=O)NC2CCCCC2)cn1 | 6% | 4% | -14% | ? | ? | -24%
COc1ccccc1CN(C)C[C@@H]1OCc2cnnn2CCCC(=O)N([C@@H](C)CO)C[C@H]1C | 6% | -2% | -1% | 1% | -9% | -2%
Cc1ccc(C)c(CN2CCC(CNC(=O)c3cc4ccc5cccnc5c4[nH]3)CC2)c1 | ? | . | . | ? | ? | -76%
Cc1ccccc1NC1=C(C(=O)c2ccccc2)N(C)S(=O)(=O)c2ccccc21 | 12% | -13% | -11% | -29% | ? | 4%
O=[N+]([O-])c1ccc(Cl)c(-c2ccc(/C=N/n3cnnc3)o2)c1 | 10% | -3% | 6% | 3% | -20% | -2%
CN1C(=O)[C@H]2[C@@H](c3ccccc3)N[C@]3(CCCN(Cc4ccc(F)cc4)C3=O)[C@H]2C1=O | -9% | -5% | -1% | -4% | -23% | -1%
O=C(Nc1scc(-c2ccc(Br)cc2)c1C(=O)O)c1ccccc1F | -5% | ? | ? | ? | 16µM* | -40%
CCc1cccc2c(C(=O)COC(=O)/C=C/c3ccc(O)c(OC)c3)c[nH]c12 | ? | -13% | ? | ? | 18µM* | -3%
C=CCNc1nnnc2c1sc1nc(N3CCOCC3)c3c(c12)CCCC3 | 8% | 12% | 20% | 18% | 13µM* | 16%
COc1ccc(OCC(O)CN2C(=O)c3ccccc3C2=O)cc1 (stereo not drawn) | -12% | ? | 25% | 0% | -7% | -19%
CSCCC(NS(=O)(=O)c1ccc2c(c1)OCCO2)C(=O)N(C)Cc1ccc(C)cc1 (stereo not drawn) | -15% | 0% | 5% | ? | 15µM* | 4%
COC(=O)C1CCN(Cc2ccc3c(c2)CN(C(=O)c2cc4cc(F)ccc4[nH]2)CCO3)CC1 | . | . | . | -10%[9.04 µM] | 15µM* | .
CCCCCCC(O)(c1ccc(OC)cc1)C(CN1CCOCC1)c1ccccc1 (stereo not drawn) | ? | ? | ? | ? | ? | -16%
CCN1CCN(c2cc(C)c3cc(NC(=S)NCc4cccs4)ccc3n2)CC1 | -5% | -9% | -1% | ? | 21µM* | -36%
Clc1cccc(-c2csc(-c3nc(-c4ccc(Br)s4)cs3)n2)c1 | 10% | . | . | -1% | -2% | -2%
CCCCN(C)C(=O)c1ccc2c(c1)NC(=O)C(CC(C)C)N2 (stereo not drawn) | 5% | . | . | -4% | -17% | 5%
SMILES | TGFb inhibitor | HT1080-NT tox | HT1080 IDH1KD tx | DT40 TDP1 CPT | DT40 TDP1 no CPT | HepG2 tox
COc1cc(C(=O)Nc2ccc(S(=O)(=O)N3CCCCC3C)cc2)cc(OC)c1OC (stereo not drawn) | -16% | -26% | ? | 21µM* | ? | -24%
CCOC(=O)CC1(CCc2ccccc2)Oc2ccccc2O1 | . | 18% | 25% | 4% | -28% | .
CC12CCC(C1)C(C)(C)C2=O (stereo not drawn) | . | . | . | -27% | -1% | .
O=C(Nc1ccc(CN2CCOCC2)cc1)c1ccc(-c2cc(Cl)ccc2Cl)o1 | -24% | ? | ? | ? | 23µM* | -24%
Cc1ccc(-c2noc(CN(C3CCCCC3)S(=O)(=O)c3ccc(Cl)cc3)n2)cc1 | -18% | . | . | 26µM* | ? | -5%
Cc1cc(C)c(NC(=O)Cn2nnc(-c3nc(-c4ccccc4)no3)c2N)c(C)c1 | -2% | . | . | 0% | -2% | 0%
Cc1cc(N2C(=O)C(O)=C(C(=O)c3cc4ccccc4o3)C2c2ccc(OC(C)C)cc2)no1 (stereo not drawn) | -5% | -8% | -4% | ? | 16µM* | 1%
O=C(Nc1ccc(Cl)c(Cl)c1)Nc1nccs1 | ? | ? | ? | 2.1µM* | 0.82µM* | 11µM*
COc1ccc([C@H]2CC(=O)C=C(c3c(OC)cccc3OC)C2)cc1 | -6% | 4.6µM* | 5.8µM* | 2.9µM* | 2.1µM* | -20%
CCCn1c(N)c(C(=O)CN(C)CC(=O)Nc2ccccc2C(F)(F)F)c(=O)[nH]c1=O | ? | -1% | -6% | 15µM* | 21µM* | -29%
CCOC(=O)c1cc(-c2ccc(OC)cc2)n(CCC(=O)NCc2ccccc2OC)c1C | ? | . | . | 26µM* | ? | -21%
CCOC(=O)C1(CC2CC2)CCN(Cc2cnc(-c3ccccc3C)nc2)CC1 | ? | 9% | -6% | 15µM* | 18µM* | -27%
COc1cccc(CNC(=O)c2ccc(-c3nc(CS(=O)(=O)c4ccccc4)c(C)o3)cc2)c1 | -29% | . | . | ? | 23µM* | -40%
Cc1[nH]c(=O)[nH]c(=O)c1S(=O)(=O)Nc1ccc(F)cc1Cl | 17% | 14% | -2% | 3% | -11% | 4%
CCOC(=O)c1cc(-c2ccc(OC)cc2)n(CCC(=O)Nc2cccc(C)c2C)c1C | 0% | . | . | -29% | ? | -2%
